The nature of assay [1]: small molecules captured by biotinylated probe aFSTL3 – biochemical, small-molecule microarray, fluorescence 635/667, stem cell growth factor project, primary screen (AID 1064).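 Note: measures binding of the biotinylated anti-FSTL3 antibody to printed compounds.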 Particulars: higher = more signal.
A short description of assay [2]: binders from COS7 lysate, DM2A8 probe, primary screen, torsin A project, cell lysate, small-molecule microarray, fluorescence 635/667 (AID 1065). Particulars: higher = more signal, COS7 lysate expressing mutant human TOR1A.
Assay [3] can be described thus: small molecules captured by biotinylated probe aFGF2 – biochemical, small-molecule microarray, fluorescence 635/667, stem cell growth factor project, primary screen (AID 1067).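 Note: measures binding of biotinylated aFGF2 protein to printed compounds on slides; z-score merges feature fluorescence and signal-to-noise across triplicate slides.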 Particulars: higher = more signal.
Assay [4] can be described thus: small molecules captured by biotinylated probe aFGF10 – biochemical, small-molecule microarray, fluorescence 635/667, stem cell growth factor project, primary screen (AID 1071).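 Note: score merges 667 nm spot intensity and signal to noise from triplicate slides.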 Particulars: higher = more signal.
Assay [5] deals with Neurogenic locus notch homolog protein 2 (Homo sapiens) (UniProt Q04721). The experiment in a line: small molecules binding Notch2 protein – biochemical, small-molecule microarray, 635 nm fluorescence, stem cell growth factors, primary screen (AID 1073). To be noted: higher = more signal.
Assay [6] has as its target Pro-neuregulin-1, membrane-bound isoform (Homo sapiens) (UniProt Q02297). As to the kind of experiment: small molecules binding neuregulin-1 protein – biochemical, small-molecule microarray, fluorescence 635/667, psychiatric disease protein project, primary screen (AID 1075).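 Note: score combines 667 nm spot fluorescence with signal to noise.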 To be noted: NRG1 binding, 635 nm fluorescence, higher = more signal.
Assay [7] deals with Neuregulin-1 EGF-like domain. As to the kind of experiment: small molecules binding NRG1 EGF domain – biochemical, small-molecule microarray, 635 nm fluorescence, primary screen (AID 1081).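 Note: binding of the protein to compounds printed on small-molecule microarray slides.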 Particulars: higher = more signal.
A short description of assay [8]: FRG1 expression reporter modulators in myotubes – cell-based, C2C12 myotubes, firefly/Renilla luciferase, luminescence, FRG1 inhibition for FSHD, primary screen (AID 1084). To be noted: FRG1 promoter luciferase, higher = more signal, called active from +8 up or from −8 down.
Assay [9] in a line: small molecules captured by biotinylated probe aFST – biochemical, small-molecule microarray, fluorescence 635/667, stem cell growth factor project, primary screen (AID 1086).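 Note: score merges 667 nm fluorescence with signal-to-noise of each printed compound spot.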 Particulars: higher = more signal.
A short description of assay [10]: binders of probe aHhip on microarray, primary screen, stem cell growth factor project, biochemical, small-molecule microarray, fluorescence 635/667 (AID 1087).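 Note: score merges spot fluorescence at 667nm with spot signal to noise ratio.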 To be noted: higher = more signal.
For assay [11], the system named is PRMT1 (protein arginine N-methyltransferase 1). As to the kind of experiment: small molecules binding arginine methyltransferase PRMT1 – biochemical, small-molecule microarray, 635 nm fluorescence, primary screen (AID 1088).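 Note: binding of Prmt1 protein to compounds spotted on small-molecule microarray slides.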 To be noted: higher = more signal.
Assay [12] can be described thus: growth effects on S. cerevisiae YJM789 – YJM789 clinical isolate, OD600, 24 h, basal, primary screen (AID 1089).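 Note: growth of clinical yeast isolate S. cerevisiae YJM 789 seeded 1000 cells per well; test concentration not given here.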 To be noted: higher = more signal, called active from +8 up or from −8 down.
Assay [13] is described as follows: S. pombe growth modifiers, basal conditions – strain 972, OD600, 24 h, no modulator, primary screen (AID 1090).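 Note: basal condition with compound alone and no growth modifier present; test concentration not given here.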 To be noted: S. pombe 972 growth, higher = more signal, called active from +8 up or from −8 down.
Assay [14] is described as follows: budding yeast growth modifiers under rapamycin – strain BY4716, OD600, 96 h, primary screen (AID 1091). Note: test concentration not given here. To be noted: S. cerevisiae BY4716 + rapamycin, higher = more signal, called active from +8 up or from −8 down.
The target of assay [15] is Torsin-1A-interacting protein 2 (Homo sapiens) (UniProt Q8NFQ8). As to the kind of experiment: small molecules binding lysate-expressed LULL1 – cell lysate, human LULL1 lysate, 635/667 nm fluorescence, primary screen (AID 1092).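 Note: probe is lysate of COS7 cells overexpressing human LULL1; score merges per-feature 667 nm fluorescence with signal-to-noise.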 Particulars: small-molecule microarray, hLULL1 lysate binding, 635 nm fluorescence; higher = more signal.
Sequence of Torsin-1A-interacting protein 2 (Homo sapiens) (Q8NFQ8 whole entry, looked up): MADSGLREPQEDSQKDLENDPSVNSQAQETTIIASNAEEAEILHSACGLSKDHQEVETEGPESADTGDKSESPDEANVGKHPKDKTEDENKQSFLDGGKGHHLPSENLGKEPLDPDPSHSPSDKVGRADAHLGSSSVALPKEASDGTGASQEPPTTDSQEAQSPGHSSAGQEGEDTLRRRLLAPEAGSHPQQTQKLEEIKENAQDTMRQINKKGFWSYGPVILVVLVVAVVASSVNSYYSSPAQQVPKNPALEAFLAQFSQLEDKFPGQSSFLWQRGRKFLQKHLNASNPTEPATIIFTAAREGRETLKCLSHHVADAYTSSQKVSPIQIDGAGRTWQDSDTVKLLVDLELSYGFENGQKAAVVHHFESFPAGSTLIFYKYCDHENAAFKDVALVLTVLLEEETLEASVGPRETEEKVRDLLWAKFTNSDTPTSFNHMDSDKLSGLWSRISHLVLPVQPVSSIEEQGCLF
A short description of assay [16]: optical density change of DRC41 E. coli – strain DRC41, OD650, 24 h, E. coli filamentation project, primary screen (AID 1093).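 Note: MC1000 strain lacking acrAB efflux and sulA so SOS filamentation is blocked; test concentration not given here.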 Particulars: E. coli DRC41 growth, higher = more signal, called active from +8 up or from −8 down.
A short description of assay [17]: probe aLefty2 binding to arrayed compounds – biochemical, biotinylated probe, 635/667 nm fluorescence, primary screen (AID 1094).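 Note: score merges spot fluorescence near 667 nm with spot signal-to-noise ratio.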 To be noted: small-molecule microarray, higher = more signal.
Assay [18] has as its system Noggin (protein binding on small-molecule microarray). The experiment in a line: small molecules binding Noggin protein – biochemical, 635/667 nm fluorescence, primary screen (AID 1095).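 Note: score merges 667 nm feature fluorescence with signal to noise over triplicate slides.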 Particulars: 635 nm fluorescence, higher = more signal.
Assay [19] has as its target Neurogenic locus notch homolog protein 3 (Homo sapiens) (UniProt Q9UM47). The experiment in a line: small molecules binding NOTCH3 protein – biochemical, 635/667 nm fluorescence, primary screen (AID 1096). To be noted: small-molecule microarray, 635 nm fluorescence, higher = more signal.
Assay [20] in a line: probe aEGFR binding to arrayed compounds – biochemical, biotinylated probe, 635/667 nm fluorescence, primary screen (AID 1097).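 Note: probe is a biotinylated anti-EGFR antibody binding compounds printed on slides; score combines fluorescence near 667 nm and signal to noise of each spot.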 Particulars: small-molecule microarray, higher = more signal.

Molecules are shown by their SMILES. Active and inactive are the calls of the source.

Sequence of Neurogenic locus notch homolog protein 3 (Homo sapiens) (Q9UM47 whole entry, looked up): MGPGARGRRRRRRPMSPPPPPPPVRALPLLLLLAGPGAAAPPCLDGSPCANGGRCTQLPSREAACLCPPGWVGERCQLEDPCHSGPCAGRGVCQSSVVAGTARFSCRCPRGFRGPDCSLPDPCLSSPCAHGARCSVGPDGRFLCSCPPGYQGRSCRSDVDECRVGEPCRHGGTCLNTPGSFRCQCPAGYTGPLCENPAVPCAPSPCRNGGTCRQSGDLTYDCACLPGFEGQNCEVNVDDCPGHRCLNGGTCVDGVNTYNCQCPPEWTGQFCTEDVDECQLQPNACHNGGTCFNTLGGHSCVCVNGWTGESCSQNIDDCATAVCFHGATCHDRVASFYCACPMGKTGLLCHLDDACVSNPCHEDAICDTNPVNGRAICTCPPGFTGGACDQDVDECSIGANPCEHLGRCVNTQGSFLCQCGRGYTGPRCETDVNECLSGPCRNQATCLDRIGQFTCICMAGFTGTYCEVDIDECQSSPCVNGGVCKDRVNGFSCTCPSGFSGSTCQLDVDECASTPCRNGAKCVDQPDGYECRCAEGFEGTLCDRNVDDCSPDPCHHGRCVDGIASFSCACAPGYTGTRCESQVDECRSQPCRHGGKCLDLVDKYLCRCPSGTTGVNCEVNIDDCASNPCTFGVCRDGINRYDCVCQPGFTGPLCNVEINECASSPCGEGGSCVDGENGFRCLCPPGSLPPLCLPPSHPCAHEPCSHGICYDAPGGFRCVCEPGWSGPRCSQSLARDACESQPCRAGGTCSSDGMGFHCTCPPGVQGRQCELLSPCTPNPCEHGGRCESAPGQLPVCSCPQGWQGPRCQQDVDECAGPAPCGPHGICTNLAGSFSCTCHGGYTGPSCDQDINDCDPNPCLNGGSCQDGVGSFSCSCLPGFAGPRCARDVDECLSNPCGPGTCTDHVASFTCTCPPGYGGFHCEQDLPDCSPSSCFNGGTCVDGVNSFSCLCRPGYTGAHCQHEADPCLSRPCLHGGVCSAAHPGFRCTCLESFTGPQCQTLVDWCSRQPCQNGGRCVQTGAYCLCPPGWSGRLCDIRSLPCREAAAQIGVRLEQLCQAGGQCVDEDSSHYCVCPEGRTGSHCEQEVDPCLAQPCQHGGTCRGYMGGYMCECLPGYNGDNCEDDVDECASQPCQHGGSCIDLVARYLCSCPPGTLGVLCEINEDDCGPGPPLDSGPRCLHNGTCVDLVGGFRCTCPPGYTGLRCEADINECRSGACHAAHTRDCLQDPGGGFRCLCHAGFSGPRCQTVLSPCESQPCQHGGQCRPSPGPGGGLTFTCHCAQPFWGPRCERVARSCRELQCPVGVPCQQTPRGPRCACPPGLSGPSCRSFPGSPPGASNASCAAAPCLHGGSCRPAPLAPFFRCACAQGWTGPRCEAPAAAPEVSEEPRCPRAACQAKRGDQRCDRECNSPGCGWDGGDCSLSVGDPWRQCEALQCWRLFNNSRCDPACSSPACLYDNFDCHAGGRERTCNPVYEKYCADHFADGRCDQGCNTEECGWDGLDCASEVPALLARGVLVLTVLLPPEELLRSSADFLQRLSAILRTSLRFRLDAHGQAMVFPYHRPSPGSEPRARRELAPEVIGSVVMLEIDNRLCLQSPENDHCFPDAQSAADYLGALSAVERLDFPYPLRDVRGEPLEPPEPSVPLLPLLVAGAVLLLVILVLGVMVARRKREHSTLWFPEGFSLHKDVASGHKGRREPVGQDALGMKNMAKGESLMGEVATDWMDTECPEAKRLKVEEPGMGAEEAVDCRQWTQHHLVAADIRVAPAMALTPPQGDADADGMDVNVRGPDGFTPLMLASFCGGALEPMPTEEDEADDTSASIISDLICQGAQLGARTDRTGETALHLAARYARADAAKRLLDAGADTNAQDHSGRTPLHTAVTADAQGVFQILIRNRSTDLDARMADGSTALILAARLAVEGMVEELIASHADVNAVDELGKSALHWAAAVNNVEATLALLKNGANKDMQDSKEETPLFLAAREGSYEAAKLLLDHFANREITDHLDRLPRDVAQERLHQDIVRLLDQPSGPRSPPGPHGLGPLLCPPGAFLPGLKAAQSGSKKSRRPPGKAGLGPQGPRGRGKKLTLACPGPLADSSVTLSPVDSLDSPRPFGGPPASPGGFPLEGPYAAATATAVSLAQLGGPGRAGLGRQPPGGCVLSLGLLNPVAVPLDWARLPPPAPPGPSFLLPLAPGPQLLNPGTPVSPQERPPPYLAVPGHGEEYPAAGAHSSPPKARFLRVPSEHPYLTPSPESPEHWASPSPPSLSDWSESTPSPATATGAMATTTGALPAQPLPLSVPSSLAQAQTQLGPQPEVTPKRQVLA
Sequence of Pro-neuregulin-1, membrane-bound isoform (Homo sapiens) (Q02297 whole entry, looked up, the tested form may be a part, canonical isoform): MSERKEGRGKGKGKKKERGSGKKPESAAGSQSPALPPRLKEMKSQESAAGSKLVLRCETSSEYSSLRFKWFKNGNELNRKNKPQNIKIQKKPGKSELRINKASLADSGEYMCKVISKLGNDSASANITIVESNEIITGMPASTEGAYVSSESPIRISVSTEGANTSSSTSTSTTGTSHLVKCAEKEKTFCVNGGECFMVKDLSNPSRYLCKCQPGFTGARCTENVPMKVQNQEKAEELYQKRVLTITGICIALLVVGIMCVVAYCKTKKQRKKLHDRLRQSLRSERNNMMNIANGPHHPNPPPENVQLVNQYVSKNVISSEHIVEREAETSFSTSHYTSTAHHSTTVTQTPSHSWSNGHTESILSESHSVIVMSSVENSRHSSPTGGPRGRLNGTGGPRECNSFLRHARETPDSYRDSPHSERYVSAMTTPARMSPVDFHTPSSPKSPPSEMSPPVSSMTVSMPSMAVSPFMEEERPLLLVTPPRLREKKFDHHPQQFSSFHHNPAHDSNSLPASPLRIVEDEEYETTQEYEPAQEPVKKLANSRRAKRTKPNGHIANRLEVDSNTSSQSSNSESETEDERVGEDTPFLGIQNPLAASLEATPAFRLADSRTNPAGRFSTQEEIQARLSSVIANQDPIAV

Turning to `COC(=O)[C@@]1(Cc2ccc(F)cc2)[C@H]2c3cc(C(=O)N(C)C)n(Cc4ccccn4)c3C[C@H]2CN1C(=O)c1ccccc1`, the composite z-score in assay [1] was determined as 0.449; in assay [2], 0.55; in assay [3] it was 0.25; in assay [4], 0.658; in [5] it was 1.65; in [6], 1.42. In addition, the composite z-score in assay [7] is 1.38; in assay [9] it was 1.55; in [10], 1.49; in assay [11], 0.837; in assay [15] it was 3.7; in assay [17] it was -0.153. The composite z-score in assay [18] was found to be 0.321; in assay [19], 1.01; in assay [20] it was 0.533. The z-score in assay [8] is 3.37 (inactive); in [12], -0.602 (inactive); in assay [13], -0.306 (inactive); in assay [14], -0.545 (inactive); in [16], -0.0591 (inactive).
For `COCCOC(=O)N1C(=O)[C@@]2(c3cc(C#CC4=CCCCC4)ccc31)[C@H](C(=O)N1CCN(c3ncccn3)CC1)[C@H]1C(=O)O[C@H](c3ccccc3)[C@H](c3ccccc3)N1[C@@H]2c1ccc(OCCO)cc1`, the composite z-score in assay [1] is 0.121; in assay [2], 0.181; in assay [3], 0.0533; in [4], 0.723; in assay [5], 1.42; in assay [6], -0.289. Besides, the composite z-score amounted to 1.17 in [7]; 0.824 in [9]; 0.109 in assay [10]; 1.55 in assay [11]; 2.02 in [15]; 0.415 in assay [17]. Further, the figures for the composite z-score in assay [18], in assay [19] and in assay [20] were 0.554, 1.14 and 0.145, respectively. Also, the z-score in [8] is 0.384 (inactive); in assay [12], 1.48 (inactive); in assay [13], 0.442 (inactive); in assay [14], 3.23 (inactive); in assay [16] it was 0.0301 (inactive).
As for `CC(C)CNC(=O)[C@@]1(C)c2ccccc2C(=O)N(C(C)C)[C@H]1c1ccc(CO)cc1`, the composite z-score is 0.095 in assay [1]; -0.456 in assay [2]; -0.0803 in assay [3]; -0.435 in assay [4]; -1.78 in assay [5]; 0.0276 in [6]. In addition, the composite z-score in assay [7] is -0.266; in assay [9], -0.37; in assay [10] it was 0.0424; in assay [11], -1.32; in [15] it was 1.16; in assay [17], 0.44. In addition, the results for the composite z-score in assay [18], in assay [19] and in assay [20] were -0.933, -2.11 and 0.0744, respectively. The z-score in assay [8] was 0.0705 (inactive); in assay [12] it was 0.0968 (inactive); in assay [13] it was 0.481 (inactive); in [14] it was 0.0297 (inactive); in assay [16], -0.0935 (inactive).
On to `COc1cc(NN2C(C(O)c3ccccc3)C=CC3C(=O)N(c4ccccc4)C(=O)C32)cc(OC)c1OC` (stereo not given), for which the composite z-score in assay [1] was -0.0824; in [2] it was 0.215; in assay [3] it was 0.135; in assay [4], 1.13; in assay [5] it was 1.56; in assay [6], 1.87. For the same compound, the composite z-score in assay [7] is 1.38; in assay [9], 1.08; in assay [10], -0.194; in [11] it was 1.34; in [15], 3.5; in assay [17] it was 0.17. In addition, the composite z-score in [18] came out at 0.833; in assay [19], 1.03; in assay [20] it was 0.016. Besides, the z-score in [8] was 0.556 (inactive); in assay [12], 0.694 (inactive); in assay [13], -0.933 (inactive); in assay [14] it was 0.126 (inactive); in assay [16] it was -0.288 (inactive).
For `NC(=O)NCC#Cc1ccc2c(c1)[C@]1(C(=O)N2)[C@H](c2ccccc2OCCO)N2[C@H](c3ccccc3)[C@H](c3ccccc3)OC(=O)[C@H]2[C@@H]1C(=O)N1CCCCCCC1`, the composite z-score was found to be 3.75 in assay [1]; 1.38 in assay [2]; 0.866 in [3]; 0.803 in assay [4]; 1.38 in assay [5]; 1.31 in assay [6]. The composite z-score in assay [7] came out at 1.08; in assay [9], 3.41; in assay [10], 3.04; in [11], 1.55; in assay [15] it was 4.09; in assay [17], 1.79. Also, the composite z-score in assay [18] came to 1.8; in [19], 1.11; in [20], 1.21. Moreover, the z-score in [8] is -1.7 (inactive); in assay [12], 0.456 (inactive); in assay [13] it was -1.36 (inactive); in assay [14] it was 1.49 (inactive); in [16], 1.26 (inactive).
Take `Cc1cc(C)c(C(O)C2C=CC3C(=O)NC(=O)C3N2Nc2ccccn2)c(C)c1` (stereo not given): the composite z-score in assay [1] is 0.36; in assay [2] it was 0.135; in [3] it was -0.0878; in assay [4], 0.0012; in [5] it was 0.486; in assay [6] it was 1.65. Besides, the composite z-score in assay [7] was 0.986; in [9] it was 0.578; in [10] it was 0.0373; in assay [11], 0.442; in [15] it was 1.65; in [17] it was 0.0961. Moreover, the composite z-score in [18] is 0.0197; in assay [19] it was 0.525; in assay [20], 0.0221. The z-score was 1.03 (inactive) in assay [8]; 0.441 (inactive) in [12]; 1.11 (inactive) in assay [13]; 0.415 (inactive) in [14]; -1.16 (inactive) in assay [16].
Take `Cc1ccc(N2C(=O)c3ccccc3[C@](C)(C(=O)NCCN3CCOCC3)[C@@H]2c2ccc(CO)cc2)nc1`: the composite z-score in [1] is 1.54; in [2], -0.653; in assay [3], -0.0249; in assay [4] it was -0.112; in [5], -1.41; in assay [6], -0.819. For the same compound, the composite z-score in assay [7] is 0.0367; in assay [9] it was -0.748; in assay [10] it was -0.287; in [11], -0.405; in assay [15], 1.04; in assay [17] it was 0.0216. For the same compound, the composite z-score in assay [18] is -1.02; in [19], -1.74; in assay [20], -0.312. Further, the z-score in assay [8] is 0.517 (inactive); in [12], 0.0623 (inactive); in assay [13] it was -0.822 (inactive); in assay [14] it was -0.324 (inactive); in assay [16] it was -1.4 (inactive).
Turning to `C=C(C(=O)CC[C@H](OC(=O)c1cccnc1)c1ccccc1OCCO)C(C)C`, the composite z-score was 0.0323 in assay [1]; 1.78 in [2]; -0.133 in [3]; 0.636 in [4]; 0.0984 in [5]; -0.124 in [6]. Besides, the composite z-score was 0.962 in assay [7]; 0.106 in [9]; -0.204 in [10]; 1.53 in assay [11]; 1.58 in assay [15]; 0.0692 in [17]. Further, the results for the composite z-score in [18], in assay [19] and in [20] were 1.71, 0.423 and 0.0004, respectively. The z-score in [8] is 0.276 (inactive); in assay [12], -2.6 (inactive); in [13] it was -0.267 (inactive); in assay [14], -0.598 (inactive); in [16], -0.0377 (inactive).
Regarding `COCCOC(=O)N1C(=O)[C@@]2(c3cc(C#CC4(O)CCCCCC4)ccc31)[C@H](c1ccc(O)cc1)N1[C@H](c3ccccc3)[C@H](c3ccccc3)OC(=O)[C@H]1[C@@H]2C(=O)N1CCc2cc(OC)c(OC)cc2C1`, the composite z-score was 0.244 in assay [1]; -0.287 in assay [2]; -0.116 in [3]; -0.432 in assay [4]; -1.54 in assay [5]; 0.449 in assay [6]. Besides, the composite z-score is 0.0919 in assay [7]; -0.538 in [9]; -0.268 in [10]; 1.56 in assay [11]; 2.41 in assay [15]; -0.0719 in assay [17]. The values for the composite z-score in assay [18], in [19] and in assay [20] were -0.435, -0.551 and -0.226, respectively. In addition, the z-score in assay [8] is 0.0543 (inactive); in assay [12], -0.749 (inactive); in assay [13], -0.395 (inactive); in assay [14] it was -0.494 (inactive); in assay [16] it was 1.45 (inactive).

Values taken from PubChem BioAssay.
